The results in this text go back to PubChem BioAssay (NCATS).

A short description of test [1]: NS1 protein of Zika virus - qHTS assay to identify small molecule inhibitors in human HEK 293 cells (AID 1347053). Also: series mostly up to about 46 µM; nearly all actives have a fitted effect of over 55% in size. The method, boiled down:
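HEK 293; 20 h pre-culture, 37 C/5% CO2; cpd 1 h pre-infection; ZIKV MR766, MOI = 0.5, 24 h, 37 C; TR-FRET NS1 readout (two anti-NS1 Abs); norm. to no-virus vs infected.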

Test [2] can be described thus: qHTS for Inhibitors of the Functional Ribonucleoprotein Complex (vRNP) of Lassa (LASV) Arenavirus: LASV Primary Screen - GLuc reporter signal (AID 1347082; calls by dose curve; tested in HEK293 reporter line; also: series mostly up to about 57 µM; nearly all actives have a fitted effect of over 60% in size).
The nature of test [3]: qHTS for Inhibitors of the Functional Ribonucleoprotein Complex (vRNP) of Lassa (LASV) Arenavirus: Viability assay - alamar blue signal for LASV Primary Screen (AID 1347083; calls by dose curve; tested in HEK293 reporter line; also: nearly all actives have a fitted effect of over 80% in size; also: potency is read from the fitted curve at half-maximal effect).
Test [4] in a line: qHTS for Inhibitors of the Functional Ribonucleoprotein Complex (vRNP) of Lymphocytic Choriomeningitis Arenaviruses (LCMV): Viability assay - alamar blue signal for LCMV Primary Screen (AID 1347085; calls by dose curve; tested in HEK293 reporter line; also: nearly all actives have a fitted effect of over 80% in size; also: potency is read from the fitted curve at half-maximal effect). Background: In qHTS, concentration-response curves come from the screen itself.
Test [5] has as its target Nucleoprotein (Lymphocytic choriomeningitis virus (strain Armstrong)) (UniProt P09992). Kind of test: qHTS for Inhibitors of the Functional Ribonucleoprotein Complex (vRNP) of Lymphocytic Choriomeningitis Arenaviruses (LCMV): LCMV Primary Screen - GLuc reporter signal (AID 1347086; calls by dose curve; also: series mostly up to about 57 µM; nearly all actives have a fitted effect of over 70% in size).
Test [6] in a line: qHTS of pediatric cancer cell lines to identify multiple opportunities for drug repurposing: Primary screen for TC32 cells (AID 1347089). Also: nearly all actives have a fitted effect of over 60% in size. Summed up: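 In the primary qHTS, MIPE compounds were tested at 11 concentrations (0.78 nM to 46 µM) and NPC compounds at 8 (0.59 nM to 46 µM) on TC32 cells for 48 h. CellTiter-Glo luminescence gave viability.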
Test [7] can be described thus: qHTS of pediatric cancer cell lines to identify multiple opportunities for drug repurposing: Primary screen for DAOY cells (AID 1347090). Also: series mostly up to about 46 µM; nearly all actives have a fitted effect of over 55% in size. The method, boiled down: (§1)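 Eight- or eleven-point concentration series, 48 h treatment at 37 degrees C in growth media; readout CellTiter-Glo luminescence. Potency and efficacy were taken from the concentration-response curves.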

Test [8] can be described thus: qHTS of pediatric cancer cell lines to identify multiple opportunities for drug repurposing: Primary screen for SJ-GBM2 cells (AID 1347091). Also: potency is read from the fitted curve at half-maximal effect. The method, boiled down:
as §1

Test [9] is described as follows: qHTS of pediatric cancer cell lines to identify multiple opportunities for drug repurposing: Primary screen for A673 cells (AID 1347092). Also: nearly all actives have a fitted effect of over 45% in size. Also: potency is read from the fitted curve at half-maximal effect. Summed up:
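48 h compound exposure, A673, 500-1,000 cells/well, 37 degrees C/5% CO2. MIPE: 11-point, 0.78 nM-46 µM; NPC: 8-point, 0.59 nM-46 µM (final). Readout CellTiter-Glo luminescence after 15 min RT.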

A short description of test [10]: P-glycoprotein substrates identified in KB-8-5-11 adenocarcinoma cell line, qHTS therapeutic library screen (AID 1346987). Also: nearly all actives have a fitted effect of over 65% in size. Also: potency is read from the fitted curve at half-maximal effect. Summed up:
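P-gp-mediated resistance screen: KB-8-5-11 cells treated 72 h with compounds in dose-response. CellTiter-Glo viability.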

Test [11] in a line: qHTS of pediatric cancer cell lines to identify multiple opportunities for drug repurposing: Primary screen for SK-N-MC cells (AID 1347093). Also: potency is read from the fitted curve at half-maximal effect. Summed up: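 Metabolically active cells were quantified by ATP-dependent luminescence (CellTiter-Glo, 15 min at room temperature) following 48 h treatment. Cells had been plated at 500-1,000 per well and settled for 5 h beforehand.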
Test [12] can be described thus: Natriuretic polypeptide receptor (hNpr1) antagonism - Pilot counterscreen GloSensor control cell line (AID 1347045; calls by dose curve; also: series mostly up to about 38 µM). The method, boiled down:
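This counterscreen uses HEK293 cells expressing the GIP/pGS-40F cGMP biosensor. Compound-treated cells are challenged with 50 uM sodium nitroprusside, and the luciferase signal is compared before and after stimulation.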

For test [13], the target named is Atrial natriuretic peptide receptor 1 (Homo sapiens) (UniProt P16066). Kind of test: Natriuretic polypeptide receptor (hNpr1) antagonism - Pilot screen (AID 1347049; calls by dose curve;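 also: agonist-evoked cGMP luminescence read 20 min after hNppA addition; series mostly up to about 58 µM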). Summed up: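 HEK293 cells co-expressing hNpr1 and the GloSensor pGS-40F cGMP luciferase sensor were preloaded with 2% GloSensor reagent for 2 h. Compounds were added for 30 min at room temperature, then cells were stimulated with 0.1 nM hNppA for 20 min before luminescence readout.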

For test [14], the target named is Atrial natriuretic peptide receptor 2 (Homo sapiens) (UniProt P20594). As to the kind of experiment: Natriuretic polypeptide receptor (hNpr2) antagonism - Pilot subtype selectivity assay (AID 1347050; calls by dose curve). The method, boiled down:
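cGMP-sensor HEK293/hNpr2 cells; 2% GloSensor reagent 2 h RT; compounds 30 min; baseline luminescence read; 1 nM hNppC agonist 20 min RT; final luminescence read by CCD camera. Antagonism = reduced post-agonist signal.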

For test [15], the target named is T1, Tyrosine-protein phosphatase non-receptor type substrate 1 (Homo sapiens) + Leukocyte surface antigen CD47 (Homo sapiens) (UniProt P78324+Q08722). As to the kind of experiment: CD47-SIRPalpha protein protein interaction - LANCE assay qHTS validation (AID 1347057; active = well fitted curve in the direction sought with a large enough effect in the signal ratio, with a control signal flat, not every such curve was filed as active; the % refers to the signal ratio; also: series mostly up to about 38 µM). The method, boiled down: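 First, His-tagged CD47 and Eu-labelled anti-His antibody met the compound for 30 min; next, site-specifically biotinylated SIRPalpha was added for 30 min; finally streptavidin-APC was added before reading the TR-FRET ratio.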
A general note: Time-resolved FRET reads energy transfer from a long-lived donor to a nearby acceptor.

The target in test [16] is T1, Tyrosine-protein phosphatase non-receptor type substrate 1 (Homo sapiens) + Leukocyte surface antigen CD47 (Homo sapiens). As to the kind of experiment: CD47-SIRPalpha protein protein interaction - HTRF assay qHTS validation (AID 1347058; active = well fitted curve in the direction sought with a large enough effect in the signal ratio, not every such curve was filed as active; the % refers to the signal ratio;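 also: recombinant soluble extracellular CD47 with His tag and biotinylated SIRPalpha domains; series mostly up to about 38 µM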). Summed up:
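TR-FRET read (Ch1/Ch2 ratio) of soluble extracellular CD47 and Avi-biotinylated SIRPalpha domains in PBS pH 7.4 with 0.05% IGEPAL; 7-point compound titration. Sequential 30 min room-temperature steps; non-biotinylated SIRPalpha as control inhibitor.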

In test [17] the target is Parathyroid hormone/parathyroid hormone-related peptide receptor (Homo sapiens) (UniProt Q03431). Kind of test: qHTS for PTHR1 Agonists: Optimization Screen against the NCGC LOPAC library (AID 1347079).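 Also: GloSensor cAMP luminescence in HEK-293 GP2 cells expressing human PTHR1 with IBMX.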 The method, boiled down:
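Compounds were tested across a qHTS titration. PTHR1-expressing GP2 cells report cAMP rises via GloSensor luminescence after 1 hr compound exposure at 37C with IBMX present.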

Records with an inconclusive call do not appear. The source made the active and inactive calls. Unless noted, calls follow the shape of the dose curve; as a rule, active = well fitted curve in the direction sought with a large enough effect; inconclusive = small, poorly fitted or top-dose-only effect, or another doubt; inactive = no such curve, though single readings can be large; an effect the other way counts as inactive or inconclusive.

Chain of Nucleoprotein (Lymphocytic choriomeningitis virus (strain Armstrong)) (P09992 whole entry, looked up): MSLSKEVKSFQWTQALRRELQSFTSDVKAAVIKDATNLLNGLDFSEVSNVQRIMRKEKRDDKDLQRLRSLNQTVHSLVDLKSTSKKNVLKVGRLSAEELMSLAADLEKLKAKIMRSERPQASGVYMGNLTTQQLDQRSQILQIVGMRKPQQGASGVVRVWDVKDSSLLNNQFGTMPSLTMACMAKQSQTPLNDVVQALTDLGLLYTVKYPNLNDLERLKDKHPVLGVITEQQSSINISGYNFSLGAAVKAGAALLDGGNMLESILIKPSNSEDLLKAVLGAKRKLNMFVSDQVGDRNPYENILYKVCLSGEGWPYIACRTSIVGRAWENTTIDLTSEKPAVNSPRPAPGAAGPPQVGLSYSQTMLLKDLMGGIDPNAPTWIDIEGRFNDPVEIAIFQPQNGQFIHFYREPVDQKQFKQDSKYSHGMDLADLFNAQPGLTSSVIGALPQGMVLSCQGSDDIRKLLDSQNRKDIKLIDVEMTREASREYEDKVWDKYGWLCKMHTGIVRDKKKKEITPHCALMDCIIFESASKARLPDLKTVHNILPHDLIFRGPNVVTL
T1 sequence (P78324 whole entry, looked up): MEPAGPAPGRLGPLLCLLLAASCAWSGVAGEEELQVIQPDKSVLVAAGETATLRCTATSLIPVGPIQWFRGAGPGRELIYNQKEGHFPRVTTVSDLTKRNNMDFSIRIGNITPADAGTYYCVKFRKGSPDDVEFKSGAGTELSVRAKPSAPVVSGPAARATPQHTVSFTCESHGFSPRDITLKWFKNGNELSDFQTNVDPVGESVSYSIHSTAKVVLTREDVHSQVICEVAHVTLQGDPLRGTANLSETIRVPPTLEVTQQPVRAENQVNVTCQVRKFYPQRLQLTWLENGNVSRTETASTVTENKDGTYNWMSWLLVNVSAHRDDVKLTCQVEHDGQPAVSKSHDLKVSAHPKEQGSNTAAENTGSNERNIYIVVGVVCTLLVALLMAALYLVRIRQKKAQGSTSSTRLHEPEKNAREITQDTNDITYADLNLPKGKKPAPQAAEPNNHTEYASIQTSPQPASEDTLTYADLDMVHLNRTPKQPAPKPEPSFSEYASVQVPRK
T1 sequence (Q08722 whole entry, looked up): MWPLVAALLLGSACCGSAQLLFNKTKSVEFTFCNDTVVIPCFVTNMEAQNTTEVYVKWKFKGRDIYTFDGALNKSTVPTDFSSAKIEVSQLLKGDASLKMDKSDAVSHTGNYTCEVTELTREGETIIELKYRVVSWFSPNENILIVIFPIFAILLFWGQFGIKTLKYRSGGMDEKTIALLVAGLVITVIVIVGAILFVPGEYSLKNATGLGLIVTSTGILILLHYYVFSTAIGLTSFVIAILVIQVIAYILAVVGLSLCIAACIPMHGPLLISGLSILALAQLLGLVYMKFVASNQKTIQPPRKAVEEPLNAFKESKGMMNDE
Chain of Atrial natriuretic peptide receptor 2 (Homo sapiens) (P20594 whole entry, looked up): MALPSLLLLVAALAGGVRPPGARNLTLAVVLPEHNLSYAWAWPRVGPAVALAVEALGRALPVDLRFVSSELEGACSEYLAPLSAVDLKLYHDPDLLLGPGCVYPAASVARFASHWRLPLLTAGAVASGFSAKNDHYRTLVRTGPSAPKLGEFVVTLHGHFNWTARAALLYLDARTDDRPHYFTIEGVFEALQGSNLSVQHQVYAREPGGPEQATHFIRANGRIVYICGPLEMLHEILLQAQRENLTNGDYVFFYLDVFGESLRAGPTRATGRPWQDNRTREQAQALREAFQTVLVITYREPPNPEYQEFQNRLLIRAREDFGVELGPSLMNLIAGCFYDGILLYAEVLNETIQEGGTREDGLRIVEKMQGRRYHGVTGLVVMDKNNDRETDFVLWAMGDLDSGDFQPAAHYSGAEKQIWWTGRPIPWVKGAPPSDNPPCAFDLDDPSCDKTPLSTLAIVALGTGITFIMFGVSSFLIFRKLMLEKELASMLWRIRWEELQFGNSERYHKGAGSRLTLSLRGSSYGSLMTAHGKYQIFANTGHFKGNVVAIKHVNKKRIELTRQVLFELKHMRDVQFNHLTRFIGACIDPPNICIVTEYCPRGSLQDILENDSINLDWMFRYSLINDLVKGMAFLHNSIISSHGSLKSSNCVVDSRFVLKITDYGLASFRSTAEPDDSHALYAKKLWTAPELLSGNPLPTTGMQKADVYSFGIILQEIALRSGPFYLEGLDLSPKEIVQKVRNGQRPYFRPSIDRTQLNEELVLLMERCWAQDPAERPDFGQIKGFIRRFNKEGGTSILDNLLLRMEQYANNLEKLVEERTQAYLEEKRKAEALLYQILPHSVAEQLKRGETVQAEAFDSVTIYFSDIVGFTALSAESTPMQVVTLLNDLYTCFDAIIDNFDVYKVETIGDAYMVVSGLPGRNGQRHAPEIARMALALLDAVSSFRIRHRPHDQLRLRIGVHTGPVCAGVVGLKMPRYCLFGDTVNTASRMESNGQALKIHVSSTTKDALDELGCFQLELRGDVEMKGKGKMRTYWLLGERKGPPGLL
Chain of Atrial natriuretic peptide receptor 1 (Homo sapiens) (P16066 whole entry, looked up): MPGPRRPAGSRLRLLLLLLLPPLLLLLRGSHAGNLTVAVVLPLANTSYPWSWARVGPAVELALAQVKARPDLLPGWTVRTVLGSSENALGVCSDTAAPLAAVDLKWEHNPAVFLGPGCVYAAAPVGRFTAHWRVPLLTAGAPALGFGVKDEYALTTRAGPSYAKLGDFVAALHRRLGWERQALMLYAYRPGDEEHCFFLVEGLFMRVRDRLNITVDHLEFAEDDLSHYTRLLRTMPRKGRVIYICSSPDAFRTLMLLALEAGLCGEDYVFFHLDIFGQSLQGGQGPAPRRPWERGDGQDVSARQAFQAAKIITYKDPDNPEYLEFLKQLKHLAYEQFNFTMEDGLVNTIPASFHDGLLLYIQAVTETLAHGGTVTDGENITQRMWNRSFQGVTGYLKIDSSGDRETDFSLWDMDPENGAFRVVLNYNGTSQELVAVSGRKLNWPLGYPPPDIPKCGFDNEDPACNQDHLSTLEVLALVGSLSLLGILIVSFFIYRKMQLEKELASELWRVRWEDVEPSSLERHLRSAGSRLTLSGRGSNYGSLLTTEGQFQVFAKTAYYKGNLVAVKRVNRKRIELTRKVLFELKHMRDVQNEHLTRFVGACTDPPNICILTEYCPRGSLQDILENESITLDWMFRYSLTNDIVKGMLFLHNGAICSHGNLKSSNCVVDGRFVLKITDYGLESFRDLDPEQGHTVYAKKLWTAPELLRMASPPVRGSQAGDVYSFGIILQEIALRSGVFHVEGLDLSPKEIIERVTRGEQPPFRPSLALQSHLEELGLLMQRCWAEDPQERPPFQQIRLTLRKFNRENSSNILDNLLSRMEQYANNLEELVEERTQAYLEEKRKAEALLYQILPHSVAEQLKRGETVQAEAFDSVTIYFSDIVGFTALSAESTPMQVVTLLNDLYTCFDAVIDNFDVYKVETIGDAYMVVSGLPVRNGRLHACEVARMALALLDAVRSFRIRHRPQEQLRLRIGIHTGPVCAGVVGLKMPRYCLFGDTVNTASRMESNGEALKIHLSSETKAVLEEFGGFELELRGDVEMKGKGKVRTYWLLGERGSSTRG
Chain of Parathyroid hormone/parathyroid hormone-related peptide receptor (Homo sapiens) (Q03431 whole entry, looked up): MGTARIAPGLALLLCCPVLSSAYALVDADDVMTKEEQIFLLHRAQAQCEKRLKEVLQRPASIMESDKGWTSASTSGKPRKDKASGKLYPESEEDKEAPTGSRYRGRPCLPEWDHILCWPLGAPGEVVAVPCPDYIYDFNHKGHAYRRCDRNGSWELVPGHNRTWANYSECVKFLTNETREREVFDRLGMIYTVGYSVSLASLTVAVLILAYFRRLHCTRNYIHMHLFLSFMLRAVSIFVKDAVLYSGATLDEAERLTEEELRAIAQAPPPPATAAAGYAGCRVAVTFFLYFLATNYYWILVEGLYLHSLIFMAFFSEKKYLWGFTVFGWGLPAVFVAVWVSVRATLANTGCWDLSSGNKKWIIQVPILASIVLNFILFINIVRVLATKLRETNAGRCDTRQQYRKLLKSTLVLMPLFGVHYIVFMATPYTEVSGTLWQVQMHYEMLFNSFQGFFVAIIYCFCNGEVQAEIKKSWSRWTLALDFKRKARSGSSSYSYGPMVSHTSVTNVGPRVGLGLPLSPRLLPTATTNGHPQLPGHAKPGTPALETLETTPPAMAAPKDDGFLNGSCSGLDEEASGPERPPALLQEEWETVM

Turning to `c1ccc(N2CCNCC2)cc1`, the outcome in [1] was inactive. Moreover, the Potency result in [2], in test [3], in test [4], in test [5], in [6] and in test [7] was “inactive” in each case. Also, the Potency entry in test [8] and in test [9] was “inactive” throughout.

Turning to `C#C[C@]1(O)CC[C@H]2[C@@H]3CCC4=CC(=O)CC[C@]4(C)[C@H]3CC[C@@]21C`, the Potency entry in test [10], in test [2], in [3], in test [4], in [5] and in test [6] was “inactive” each time. Moreover, the Potency entry in [7], in [8], in [9] and in test [11] was “inactive” throughout.

As to `C[C@]12CC[C@H]3[C@@H](CCC4=CC(=O)CC[C@@H]43)[C@@H]1CC[C@@H]2OC(=O)CCc1ccco1`, in test [1], the molecule was classed as inactive. Also, the Potency result in [2], in test [3], in [4], in test [5], in test [6] and in test [7] was “inactive” throughout. Further, the Potency entry in [9] is “inactive”.

As for `CCC(C)(C)c1ccc(O)cc1`, the Potency result in test [10], in [2], in [3], in test [4], in test [5] and in test [6] was “inactive” throughout. The Potency entry in test [7], in test [8], in test [9] and in [11] was “inactive” each time.

As for `C[C@]12CCC(=O)C=C1CC[C@@H]1[C@H]3CC[C@](C)(O)[C@@]3(C)CC[C@@H]12`, the Potency is 31.6 µM (active) in test [10] and 49 µM (active) in [8]. Moreover, the Potency result in test [2], in test [3] and in test [5] was “inactive” throughout.

Take `CC(=O)C1CCOC1=O` (stereo unspecified): the molecule was called inactive in test [1]. The Potency result in test [2], in [3], in test [4], in test [5], in test [6] and in test [8] was “inactive” throughout. Moreover, the Potency result in test [9] was “inactive”.

For the molecule `C[C@@H]1CC2=CC(=O)CC[C@@H]2[C@H]2CC[C@@]3(C)[C@@H](CC[C@]3(C)O)[C@@H]21`, the call in test [1] was inactive. Moreover, the Potency result in test [2], in [3], in test [4], in test [5], in test [6] and in test [8] was “inactive” throughout. The Potency entry in test [9] and in test [11] was “inactive” each time.

With `O=C(N/N=C/c1ccc([N+](=O)[O-])o1)c1cc([N+](=O)[O-])cc([N+](=O)[O-])c1O`, the Potency result in test [10], in [2], in test [3], in test [4], in [5] and in [6] was “inactive” each time. For the same molecule, the Potency entry in test [7], in test [8], in test [9] and in test [11] was “inactive” throughout.

In the case of `C[C@]12CC[C@H]3[C@@H](CC[C@@]45O[C@H]4C(O)=C(C#N)C[C@]35C)[C@H]1CC[C@H]2O`, the call in test [1] was inactive. Further, the Potency result in test [2], in test [3] and in test [8] was “inactive” in each case. The Potency in [9] is 18.7 µM (active); in [11] it was 3.32 µM (active).

Regarding `O=C(CCCN1CCC2(CC1)C(=O)NCN2c1ccccc1)c1ccc(F)cc1`, the outcome in [12], in [13], in [14], in test [15], in test [16] and in test [17] was inactive. Besides, the Potency entry in test [2], in test [3], in [4], in [5], in test [6] and in test [7] was “inactive” each time. The Potency result in [9] and in test [11] was “inactive” each time.

Consider `CCOc1ccc2nc3cc(N)ccc3c(N)c2c1`, for which, in test [2], the Potency entry is “inactive”.

With `CO[C@H]1C[C@@H]2CC[C@@H](C)[C@@](O)(O2)C(=O)C(=O)N2CCCC[C@@H]2C(=O)O[C@H]([C@@H](C)C[C@@H]2CC[C@H](O)[C@H](OC)C2)CC(=O)[C@H](C)C=C(C)[C@@H](O)[C@@H](OC)C(=O)[C@H](C)C[C@H](C)C=CC=CC=C1C`, the Potency result in [2] was “inactive”. Also, the Potency in test [3] is 2.7 nM (active); in test [4] it was 12.2 nM (active).

Regarding `C[C@](N)(Cc1ccc(O)cc1)C(=O)O`, the Potency entry in [2], in test [3], in [4] and in [5] was “inactive” each time.

For `N[C@@H](COP(=O)(O)O)C(=O)O`, the Potency result in [2], in test [3], in test [4] and in test [5] was “inactive” throughout.
